The values that follow come from PubChem BioAssay (NCI).

Holding throughout (test): NCI-60 one-dose screen, 48 h (100 = growth as untreated, 0 = no growth, -100 = all killed)
Holding throughout (conditions): 10 µM unless noted

For assay [1], the system named is SK-MEL-2 melanoma.
Assay [2] deals with EKVX NSCLC.
In assay [3] the test system is SN12C renal.
In assay [4] the test system is TK-10 renal.
Assay [5] deals with ACHN renal.
Assay [6] has as its system CAKI-1 renal.
The test system of assay [7] is A498 renal.
Assay [8] has as its system CCRF-CEM leukemia.
The subject of assay [9] is MOLT-4 leukemia.
For assay [10], the system named is RPMI-8226 leukemia.
In assay [11] the test system is OVCAR-8 ovarian.
Assay [12] deals with OVCAR-5 ovarian.
Assay [13] has as its system OVCAR-4 ovarian.
Assay [14] relates to SK-OV-3 ovarian.
For assay [15], the system named is IGROV1 ovarian.
Assay [16] concerns OVCAR-3 ovarian.
For assay [17], the system named is HS 578T breast.
The subject of assay [18] is NCI/ADR-RES ovarian.
The test system of assay [19] is SR leukemia.
In assay [20] the test system is UO-31 renal.

Molecules are shown by their SMILES. This is part of a sample that, as a whole, favours compounds with a hit. Of some 83,000 tested, about 20% had one in any assay.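 The test compound was applied at a single concentration to cells in 96-well plates for 48 hours, and percent growth was recorded.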 A number with no mark means an inactive call. The source made the active and inactive calls. Rule for the calls: active = growth percent below 10; inactive = the rest.

Turning to `COc1nc2ccccc2cc1-c1nc2c(cnn2-c2ccc(Br)cc2)c(=O)[nH]1`, the growth is 24.3% in assay [1]; 42.4% in [2]; 33.2% in assay [3]; 40.6% in assay [4]; 35.4% in assay [5]; 29.4% in assay [6]. Also, the growth in [7] is 8.46% (active); in [8], 13.7%; in assay [9] it was 47.7%; in [10] it was 20.7%; in assay [11], 27.7%; in [12], 44.1%. Further, the growth in assay [13] is 57.3%; in assay [14], 15.1%; in assay [15], 41.8%; in assay [16], -34.2% (active); in [17] it was 23%; in assay [18], 4.99% (active).
On to `COC(=O)Nc1ccc(-c2nc(-c3cccc(OC)c3)c(-c3ccnc(Br)c3)[nH]2)cc1`, for which the growth in [1] was 72.1%; in assay [2], 55.5%; in assay [3] it was 67%; in [4], 77.9%; in assay [5], 53.4%; in [6], 52%. In addition, the growth in assay [8] is 34.9%; in [9], 30.9%; in assay [11], 48%; in [12], 85.6%; in assay [13] it was 51.5%; in [14], 88.1%. Also, the growth is 72.5% in assay [15], 70.2% in assay [16], 33.4% in assay [17] and 45.2% in assay [18].
Regarding `O=c1c2cc(F)ccc2sc2c(NCCN3CCOCC3)nc3ccccc3c12`, the growth is 110% in [1]; 91.6% in [2]; 72.8% in assay [3]; 79.2% in assay [4]; 64.7% in assay [5]; 33.2% in [6]. Also, the growth in [7] is 58.3%; in assay [8] it was 57%; in [9], 52.1%; in assay [19] it was 28.3%; in [11], 81.4%; in assay [12], 89.5%. Further, the growth in assay [13] is 67.5%; in assay [14], 85%; in assay [15], 74.6%; in assay [17], 63.3%; in [18], 72.5%.
With `COc1ccc(OC)c(/C=C2\Oc3cc(OCCN4CCC(Cc5ccccc5)CC4)ccc3C2=O)c1`, the growth in [1] was 105%; in assay [2] it was 75.6%; in [3], 80.8%; in [20] it was 53.8%; in assay [4], 97.7%; in assay [5], 99.7%. Besides, the growth is 61.4% in assay [6]; 75.6% in assay [8]; 62.4% in assay [9]; 78% in [11]; 92.1% in assay [12]; 93.8% in [13]. In addition, the growth was 93.3% in [14], 89.8% in assay [16], 82.2% in [17] and 80.2% in assay [18].
For the molecule `O=C(/C=C/c1ccc([N+](=O)[O-])o1)NNC(=O)c1cc2ccccc2cc1O`, the growth is -50.9% (active) in [1]; 38.6% in assay [2]; 7.5% (active) in [3]; 19.3% in [4]; -82% (active) in assay [5]; 22.5% in assay [6]. In addition, the growth in assay [7] is -51% (active); in assay [8], 6.58% (active); in assay [9], 3.05% (active); in [10], -6.98% (active); in assay [11] it was 8.19% (active); in assay [12], 45.7%. The growth is 29.3% in assay [13]; 32.8% in assay [14]; -1.53% (active) in assay [15]; -32.3% (active) in assay [16]; 33% in assay [17]; 5.33% (active) in [18].
Regarding `COc1cc(/C=C2\C(=O)Nc3ccc(Br)cc32)cc(OC)c1OC`, the growth in [1] is 84%; in [3], 80.9%; in assay [20], 54.7%; in assay [4] it was 82.5%; in assay [5] it was 79.1%; in [6] it was 42.1%. Also, the growth is 55.7% in [7]; 72.8% in assay [8]; 63.6% in [9]; 16.3% in assay [19]; 52.2% in [10]; 96.8% in [12]. Moreover, the growth in assay [13] was 71.8%; in [14], 88.3%; in assay [15] it was 43%; in [16], 60.3%; in assay [17], 63%; in [18], 42.7%.
Take `Cc1nn(-c2ccccc2)c(-n2ccnc2)c1/C=N/Nc1nc(-c2ccc(F)cc2)cs1`: the growth was 98.1% in assay [1]; 80.3% in [3]; 51.2% in assay [20]; 98.3% in assay [4]; 78.9% in [5]; 80% in assay [6]. Further, the growth is 71.8% in assay [7]; 70.1% in assay [8]; 48.3% in [9]; 49% in [19]; 76.1% in assay [11]; 105% in [12]. Further, the growth is 56% in assay [13]; 81.4% in [14]; 87.4% in [15]; 84.8% in assay [16]; 82.9% in [17]; 79.2% in assay [18].
In the case of `COc1ccc2[nH]c(-c3ccccc3)c(/C=C(\C#N)S(=O)(=O)c3ccccc3)c2c1`, the growth was 87% in assay [1]; 67% in assay [3]; 70.2% in [20]; 92.4% in [4]; 71.6% in assay [5]; 76.6% in assay [6]. For the same molecule, the growth was 57.2% in assay [7]; 36.2% in assay [8]; 17.4% in [9]; 60.7% in assay [11]; 101% in assay [12]; 12.5% in assay [13]. Further, the growth was 73.3% in [14]; 67% in assay [15]; 45.1% in [16]; 67.3% in assay [17]; 30.5% in assay [18].
For the molecule `CCCCCCNC(=O)Oc1ccc(/C(=C(\C)c2ccc(Cl)cc2)c2ccc(OCCCN(C)C)cc2)cc1`, the growth in assay [2] is 83%; in assay [3] it was 90%; in assay [20], 55.4%; in assay [4] it was 75.8%; in assay [5], 94.3%; in [6], 96.2%. For the same molecule, the growth was 85.7% in assay [7]; 70.7% in [8]; 37.3% in assay [9]; -13% (active) in assay [19]; 79% in [10]; 75.1% in assay [12]. The growth in [13] was 76%; in [14], 94.4%; in [15] it was 67%; in assay [16], 87.8%; in assay [17], 74.5%; in assay [18], 83.2%.
